The full ranking holds about 1,000 compounds; the median of “thermal shift dTm” is about 0.19, and the highest 2% start at about 1.7. Shown is part of a subset that was picked to be rich in the highest values. Calls of active or inactive are those of the source.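 How the source made its calls: active means mean rise in melting temperature of at least 1 degC over same-plate control wells; inactive means below that, where a call was filed.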

The target in this test is Sulfhydryl oxidase 1 (Homo sapiens) (UniProt O00391). Kind of test: ligand-induced melting shift of human QSOX1 – biophysical, protein thermal shift, single concentration, QSOX1 inhibitor project, confirmation (AID 1347422).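 Further: dTm is compound Tm minus mean Tm of DMSO-only wells on that plate.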 As to conditions: recombinant hQSOX1 thermal shift, Sypro Orange, at 25 µM, stronger effect = higher value.
Sequence of Sulfhydryl oxidase 1 (Homo sapiens) (O00391 whole entry, looked up): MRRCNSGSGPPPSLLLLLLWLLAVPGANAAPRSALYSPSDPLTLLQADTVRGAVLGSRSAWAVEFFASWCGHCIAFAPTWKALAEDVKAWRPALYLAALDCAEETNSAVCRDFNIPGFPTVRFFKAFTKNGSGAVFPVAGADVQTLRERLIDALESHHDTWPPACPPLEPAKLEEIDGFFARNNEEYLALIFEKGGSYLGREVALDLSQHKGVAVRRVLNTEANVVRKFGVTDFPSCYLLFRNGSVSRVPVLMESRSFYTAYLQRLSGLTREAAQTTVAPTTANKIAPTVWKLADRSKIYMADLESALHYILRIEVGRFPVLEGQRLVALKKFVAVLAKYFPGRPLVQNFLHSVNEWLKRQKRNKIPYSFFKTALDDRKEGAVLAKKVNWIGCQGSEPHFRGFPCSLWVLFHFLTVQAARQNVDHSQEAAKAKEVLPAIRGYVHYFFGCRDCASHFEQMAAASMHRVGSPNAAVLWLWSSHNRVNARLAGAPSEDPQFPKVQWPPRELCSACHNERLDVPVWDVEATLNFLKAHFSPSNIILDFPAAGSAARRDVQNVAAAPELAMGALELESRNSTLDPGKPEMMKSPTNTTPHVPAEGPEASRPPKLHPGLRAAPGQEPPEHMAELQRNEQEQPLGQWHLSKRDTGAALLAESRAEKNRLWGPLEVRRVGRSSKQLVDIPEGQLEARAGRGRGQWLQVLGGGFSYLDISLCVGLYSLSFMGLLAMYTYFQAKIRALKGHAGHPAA
As to `COc1ccc(-c2nc(-c3cccs3)c(-c3cccs3)[nH]2)cc1`, the thermal shift dTm worked out at 0.25 °C.
As for `Cc1ccc(/C=C/C(=O)NCC(C)NC(=O)/C=C/c2ccc(C)cc2)cc1` (centres undefined), the figure is 0.45 °C; as for `O=C(COc1ccc(Cl)cc1)NCCSCc1ccc(Cl)c(Cl)c1`, 0.11 °C; as for `O=C(Nc1nc(-c2ccccc2)ns1)N1CCOc2ccc(Cl)cc2C1`, 0.23 °C.
On to `Cc1ccc(Nc2nc(-c3sc(C)nc3C)cs2)nc1`, for which the thermal shift dTm turned out to be 0.16 °C.
`Cc1ccc(NC(=O)Nc2ccc3snnc3c2)cc1`: the thermal shift dTm is -0.45 °C (inactive).
For the compound `COc1ccc(OC)c(-c2nc(NC(=O)c3ccccc3OC)sc2C)c1`, the thermal shift dTm is -7.06 °C (inactive).
On to `CCOc1ccc(/C=C/C(=O)Nc2ccc(OC)cc2OC)cc1`, for which the thermal shift dTm came out at 0.02 °C.
Take `CC1=Nc2ccccc2/C1=C/c1c(O)n(Cc2ccco2)c(=O)[nH]c1=O`: the thermal shift dTm is 0.93 °C.
In the case of `CCCCC1=NN2C(=N)/C(=C/c3ccc(Cl)cc3Cl)C(=O)N=C2S1`, the thermal shift dTm stood at 0.11 °C.
Regarding `COc1ccc(C(=O)Nc2ccc(NC(C)=O)cc2)cc1C`, the thermal shift dTm was 1.48 °C (active).
Regarding `Cc1cc(NC(=O)c2ccccn2)ccc1NC(=O)c1cc2ccccc2o1`, the thermal shift dTm was 0.19 °C.
In the case of `Cc1ccc(NC(=O)C(C)Sc2nc3c(c(=O)[nH]2)CCCC3)cc1Cl` (centres undefined), the thermal shift dTm came out at 0.01 °C.
For `COc1ccc(-c2noc(-c3cccc(NC(C)=O)c3)n2)cc1`, the thermal shift dTm is 0.24 °C.
As to `Cc1ccc(-c2cn(S(=O)(=O)c3cccc4nsnc34)nc2N)cc1`, the thermal shift dTm amounted to 0.1 °C.
For the compound `CCOc1ccc(NC(=O)Nc2cc(C)ccc2F)cc1`, the thermal shift dTm is 2.42 °C (active).
For the compound `COc1ccc(NC(=O)Nc2ccc(C)cc2C)cc1`, the thermal shift dTm is 0.05 °C.
As to `O=C(CCCc1c[nH]c2ccccc12)NCCOc1ccc(Cl)cc1`, the thermal shift dTm is -0.03 °C (inactive).
As for `CCOc1ccc(NC(=O)Nc2cc(OC)c(OC)c(OC)c2)cc1`, the figure is 1.64 °C (active); as for `O=C(Nc1ccc(Cl)cn1)c1cccc(NC(=O)c2cccs2)c1`, 0.37 °C.
For the compound `C=CCc1c(C)nc2c(-c3ccccc3)cnn2c1NCc1cccnc1`, the thermal shift dTm was -0.08 °C (inactive).
On to `CSc1cccc(NC(=O)NCc2ccccn2)c1`, for which the thermal shift dTm amounted to 0.18 °C.
Turning to `COc1ccc(OC)c(NC(=O)Nc2cccc(NC(C)=O)c2)c1`, the thermal shift dTm is 1.91 °C (active).
As for `NC(=O)c1cn(-c2ccccc2)nc1-c1cccc(Br)c1`, the thermal shift dTm was -0.72 °C (inactive).
As for `O=S(=O)(NCCC1=CCCCC1)c1ccc(Cl)s1`, the figure is 0.17 °C; as for `CCc1ccc(C(=O)Nc2cccc(NC(=O)c3ccco3)c2)cc1`, 2.18 °C (active).
As for `COc1ccc(NC(=O)Nc2ccc(C(C)=O)cc2)c(C)c1`, the thermal shift dTm is 2.14 °C (active).
To `Cc1oc(-c2ccccc2NS(C)(=O)=O)nc1CN(C)Cc1ccc(OC(F)F)cc1` belongs 0.18 °C.
Consider `CCOc1ccc(NC(=O)Nc2cnccn2)cc1`, for which the thermal shift dTm was determined as 0.09 °C.
Regarding `COc1ccc(S(=O)(=O)NC(C)C2C3CC4CC(C3)CC2C4)cc1` (centres undefined), the thermal shift dTm was -0.18 °C (inactive).
Take `CCc1ccc(NC(=O)Nc2cc(F)ccc2F)cc1`: the thermal shift dTm was -15.7 °C (inactive).
To `O=C(Nc1ccc(Cl)cc1)Nc1ccccc1OC(F)F` belongs 0.25 °C; to `COc1cccc(C(=O)NCCc2c[nH]c3ccc(C)cc23)c1`, 0.07 °C; to `Cc1ccc(S(=O)(=O)Nc2ccc(C(=O)Nc3ccc4c(c3)OCO4)cc2)cc1`, 1.03 °C (active).
`O/N=C/c1cc(Cl)ccc1OCc1ccc(F)cc1`: the thermal shift dTm worked out at 0.34 °C.
`CCOc1ccc(NC(=O)c2ccc(-c3csc(C)n3)cc2)cc1`: the thermal shift dTm was determined as 0.15 °C.
Regarding `CN(C(=O)Nc1ccc(F)cc1)c1ccccc1`, the thermal shift dTm is -1.43 °C (inactive).
With `CCOc1ccc(C(=O)Nc2cccc(-c3csc(C)n3)c2)cc1`, the thermal shift dTm is -0.65 °C (inactive).
Take `O=C(Nc1ccc2[nH]ncc2c1)c1cccc(F)c1`: the thermal shift dTm is 1.63 °C (active).
For the compound `COc1ccc(C(=O)/C=C/c2cccc(OC)c2)cc1`, the thermal shift dTm was 2.07 °C (active).
Take `C(=C\c1nnc(-c2ccccc2)o1)/c1cc2ccccc2o1`: the thermal shift dTm was 0.18 °C.
Regarding `O=C(Nc1ccc(C(F)(F)F)cc1Cl)c1cc([N+](=O)[O-])[nH]n1`, the thermal shift dTm was 1.73 °C (active).
Take `Clc1cccc(-c2cn3ccccc3n2)c1`: the thermal shift dTm is 0.71 °C.
As for `Cc1ccc(Nc2nc(C3(C)CC4(CC(C)OC4=O)C(=O)O3)cs2)cc1` (centres undefined), the thermal shift dTm came out at 0.11 °C.
In the case of `CCSC1=N/C(=C\c2ccc(-c3cccc(Cl)c3)o2)C(=O)S1`, the thermal shift dTm turned out to be 0.25 °C.
To `Cc1cc(N(C)C)nc(N2CCN(C(=O)Nc3cccc(F)c3)CC2)n1` belongs -0.08 °C (inactive).
Consider `CC(C)N(Cc1nc(-c2ccc(Cl)cc2)no1)S(=O)(=O)c1ccc(F)cc1`, for which the thermal shift dTm is 0.02 °C.
Turning to `c1csc(-c2nc(-c3cccs3)c(-c3cccs3)[nH]2)c1`, the thermal shift dTm was 0.06 °C.
In the case of `COc1cccc(NC(=O)Nc2ccc(Cc3ccncc3)cc2)c1`, the thermal shift dTm came out at 0.38 °C.
As for `O=C(Nc1n[nH]c(-c2ccccc2)n1)N1CCC2(C=Cc3ccccc32)CC1`, the figure is 0.09 °C; as for `COc1ccccc1C(=O)NC(=S)Nc1ccc(NC(=O)C(C)C)cc1`, 0.11 °C; as for `COc1ccc2[nH]cc(CCNC(=O)c3cccc(Cl)c3)c2c1`, 1.74 °C (active).
Consider `CC(=O)Nc1ccc(NC(=O)c2cc3ccccc3o2)cc1`, for which the thermal shift dTm is 1.73 °C (active).
Consider `O=C(CCSc1nc2sc3c(c2c(=O)[nH]1)CCCC3)Nc1ccccc1`, for which the thermal shift dTm came to 0.02 °C.
In the case of `COc1ccc(C(=O)Nc2ccc(Cl)c(C)n2)cc1Cl`, the thermal shift dTm is 1.85 °C (active).
For the compound `N#Cc1cccc(NC(=O)c2cc3ccccc3o2)c1`, the thermal shift dTm came out at 0.32 °C.
To `COc1ccc2[nH]cc(CCNC(=O)c3ccc(OC(C)=O)cc3)c2c1` belongs 0.81 °C.
As for `COc1ccc(Cl)cc1Nc1nc(-c2ccccn2)cs1`, the thermal shift dTm came out at 0.1 °C.
Consider `Cc1noc(NS(=O)(=O)c2ccc(NC(=O)Nc3ccc(Cl)cc3)cc2)c1C`, for which the thermal shift dTm turned out to be 0.7 °C.
Regarding `COc1ccc(-c2cc(C(F)(F)F)nc(NCc3cccs3)n2)cc1OC`, the thermal shift dTm was 0.11 °C.
As for `CCCc1cc(=O)[nH]c(SCC(=O)Nc2nc(-c3ccccc3)cs2)n1`, the thermal shift dTm is 1.07 °C (active).
In the case of `CCOC(=O)c1sc(NC(=O)CSc2nc(SC)ns2)nc1C`, the thermal shift dTm was 0.19 °C.
Turning to `Cc1cccc(Nc2nc3ccc(C)cc3n3cnnc23)c1`, the thermal shift dTm was found to be 0.19 °C.
As for `CCc1ccc2c(c1)C(OC(C)=O)C(C)(C)C(c1cccc(Br)c1)N2` (centres undefined), the figure is 0.44 °C.
As for `COc1ccc(C)cc1NC(=O)Nc1ccc(NC(C)=O)cc1`, the figure is 0.57 °C.
On to `Cc1cnc(CNCc2ccccc2OCC(O)CN(C)C2CCCCC2)cn1` (centres undefined), for which the thermal shift dTm was 0.14 °C.
`CCCC(=O)NC(c1ccccc1OC)c1c(OC(=O)COc2ccccc2)ccc2ccccc12` (centres undefined): the thermal shift dTm is -0.13 °C (inactive).
In the case of `Cc1sc(NC(=O)C#Cc2ccccc2)c(C(N)=O)c1C`, the thermal shift dTm amounted to 0.33 °C.
To `Cc1ccc(-c2noc(CNC(=O)C34CC5CC(CC(C5)C3)C4)n2)cc1` belongs 0.16 °C.

The values above are taken from PubChem BioAssay AID1347422 (Sanford-Burnham Center for Chemical Genomics, 2020).
